Data: the supplement of paper PMC3334620
Whole data set: some 33,000 sequences, median “E-score (-0.5 to 0.5)” near -0.011, cut for the highest 2% near 0.28. The sample as a whole holds a higher share of the highest values than the screen did.

target: T1, Gcr1 (UniProt P07261); assay: PBM E-score (8-mer binding enrichment) (E-score (-0.5 to 0.5)); higher = stronger / more preferred TF binding; settings: protein concentration: 100 nM; construct: GST-full length
T1 sequence: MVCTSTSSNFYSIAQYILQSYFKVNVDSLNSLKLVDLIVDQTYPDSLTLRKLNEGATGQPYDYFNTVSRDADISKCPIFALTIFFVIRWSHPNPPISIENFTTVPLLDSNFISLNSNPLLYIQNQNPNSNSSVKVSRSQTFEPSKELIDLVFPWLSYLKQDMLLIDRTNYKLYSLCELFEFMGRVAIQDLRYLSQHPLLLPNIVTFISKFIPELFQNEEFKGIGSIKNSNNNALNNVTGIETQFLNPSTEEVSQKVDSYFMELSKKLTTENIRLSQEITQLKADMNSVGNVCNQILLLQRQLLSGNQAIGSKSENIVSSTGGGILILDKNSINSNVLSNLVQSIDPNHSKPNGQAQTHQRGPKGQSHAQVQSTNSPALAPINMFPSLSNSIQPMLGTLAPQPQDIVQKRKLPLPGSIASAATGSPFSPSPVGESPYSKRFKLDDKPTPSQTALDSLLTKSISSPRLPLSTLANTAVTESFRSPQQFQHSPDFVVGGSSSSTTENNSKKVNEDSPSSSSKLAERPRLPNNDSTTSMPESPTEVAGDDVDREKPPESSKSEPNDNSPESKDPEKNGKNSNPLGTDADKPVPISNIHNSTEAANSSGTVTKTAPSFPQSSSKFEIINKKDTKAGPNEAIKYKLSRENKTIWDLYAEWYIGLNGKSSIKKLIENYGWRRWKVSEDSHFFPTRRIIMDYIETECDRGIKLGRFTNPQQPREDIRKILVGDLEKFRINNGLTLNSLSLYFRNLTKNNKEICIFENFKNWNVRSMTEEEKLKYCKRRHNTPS
Experimental: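 Universal 'all 10-mer' protein binding microarrays (Agilent AMADID 015681) probed with GST-tagged S. cerevisiae TFs (full-length or DBD) made by in vitro transcription/translation (PURExpress), about 100-200 nM. Bound TF was detected with fluorescent anti-GST. Each ungapped 8-mer (which stands for itself and its reverse complement) is scored by the PBM enrichment score (E-score), a modified Wilcoxon-Mann-Whitney statistic from -0.5 to +0.5, computed with the Universal PBM Analysis Suite. Scale: above 0.35 generally sequence-specific binding.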

Point of comparison: CAGACGCA, “PBM E-score” value 0.175. Against it:
- CTTGGTGC — lower, 0.116
- AACTAAAT — lower, 0.123
- CAACATTG — lower, -0.0426
- AAAACCGT — lower, 0.0768
- CTCGGGCC — lower, -0.107
- ACTGTCTC — lower, -0.0499
- CGATGCCG — lower, 0.145
- AAGTAGAA — lower, 0.0726
- CGTTCCAA — lower, 0.03
- TGTTCCAA — lower, 0.112
- CGTTCCCA — lower, -0.0578
- GGTTCCAC — higher, 0.305
- CGTTCCTA — lower, 0.15
- AGTTCCAC — lower, 0.0854
- GGTTCCAA — higher, 0.391
- GGTTCCTA — higher, 0.342
- CGTTCCAC — lower, 0.0103
- GGTTCCCA — higher, 0.327
- AGTTCCCA — higher, 0.22
- AGTTCCTA — lower, 0.116
- CGCTTTCA — lower, -0.00233
- CCTGAGAC — lower, -0.0674
- GCACCAAC — higher, 0.197
- GTATCTAA — lower, 0.16
- CAGACGCG — lower, 0.136
- AAGACGCG — higher, 0.278
- AAGACGCT — higher, 0.218
- AAGACGCC — higher, 0.349
- CAGACGCC — higher, 0.329
- GCGAAGAC — lower, -0.133
- AGAGCAGG — lower, 0.0116
- ATACCTGC — lower, 0.115
- GAACGCTA — lower, -0.111
- CCCTGGCA — lower, -0.00029
- CCTCTCGC — lower, -0.0389
- CGGGATGA — lower, -0.188
- AAGGATGT — lower, 0.0399
- CAGGATGG — lower, -0.132
- CGGGATGC — higher, 0.332
- AAGGATGC — higher, 0.313
- CAGGATGA — lower, 0.0175
- CAGGATGC — higher, 0.446
- CAGGATCG — lower, 0.154
- CAGGATCC — higher, 0.345
- AAGGATGA — lower, -0.116
- AGGGATGC — lower, 0.098
- CAGGATCA — lower, -0.179
- CCAGCTGG — lower, 0.157
- ACTCTAAC — lower, 0.00366
- CCCTTGCA — lower, -0.097
- ACCGGAGG — lower, -0.09
- TATGAAAA — lower, 0.131
- AGGCAGTA — lower, -0.0662
- CTGGTATA — lower, -0.0854
- ACGTGTTA — lower, -0.0746
- AGCTCGCG — lower, -0.0019
- GAGGATGA — lower, -0.0555
- ACGGATGC — higher, 0.183
- CCGGATGA — lower, 0.112
- GAGGATGC — higher, 0.423
- GAGGATAC — lower, -0.00197
- CCGGATGC — higher, 0.4
- GCAGGGGA — lower, -0.102
- CGGTGCAC — lower, -0.105
- AGAGCAGC — lower, 0.0483
- AGCCATGC — lower, -0.346
- CCAGAAAA — higher, 0.335
- CCAGAATC — higher, 0.245
- CAAGAATA — higher, 0.19
- CAAGAAAA — higher, 0.248
- ACCGAATA — lower, -0.0481
- CCAGAATA — higher, 0.283
- GCCGAATA — higher, 0.2
- CCCGAATA — higher, 0.334
- ACAGAAAA — lower, -0.076
- GGTTGACA — lower, 0.0705
- AATCGGGC — lower, 0.114
- CATAGGCA — lower, 0.0323
- CTGATGGC — lower, -0.068
- ACGGTAGA — lower, 0.138
- TGAAACAA — lower, 0.0585
- CGCCTGAA — lower, 0.143
- AAGCATCC — higher, 0.404
- AAGCATCG — lower, 0.0291
- GAGCATCA — lower, -0.0695
- CAGCATCC — higher, 0.447
- GAGCATAC — lower, -0.155
- GAGCATCC — higher, 0.398
- CAGCATCG — lower, 0.0157
- CAGCATCA — lower, -0.00923
- AAGCATCA — lower, -0.0253
- CTCTCGCA — lower, 0.0115
- ACACTGGT — lower, 0.035
